Screening data as filed in PubChem BioAssay.
Hits are enriched below; roughly 7% of the tested compounds scored in any of these assays.
ATXN viability: Viability Counterscreen for Primary qHTS for Inhibitors of ATXN expression. S2 cells (HEK-293 line with an ATXN2-luciferase reporter) viability, CellTiter-Fluor protease fluorescence, 24 h. Potency, µM (top dose mostly 56.7 µM), hits mostly cytotoxic. 400,000 tested, 0.49% active; further: potency means the concentration at half of the fitted maximal effect; nearly all actives have a fitted effect of over 40% in size
ATXN2 expr inh: Primary qHTS for Inhibitors of ATXN expression. HEK-293 ATXN2-luciferase reporter, luminescence, 24 h. 360,000 tested, 0.72% active. Potency, µM (top dose mostly 57 µM), inactives show at the highest dose activity change, negative = inhibition, hits mostly inhibitors. AID 1745845, 2022; further: potency means the concentration at half of the fitted maximal effect; on the % scale 0 is the no-effect control and ±100 the full control effect; nearly all actives have a fitted effect of over 55% in size
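qHTS (up to 57 uM final) was run with 24 h compound exposure of reporter cells at 37 °C. Each well was multiplexed: SteadyGlo luminescence measured ATXN2-luciferase expression after a fluorogenic Gly-Phe-AFC viability readout (25 uM final).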
Integrin act MD: qHTS for Activators of Integrin-Mediated Alleviation for Muscular Dystrophy | AID 624291, 2012 | 350,000 tested, 0.064% active | Potency, µM (doses to about 38.3 µM), without a hit: top-dose activation, actives largely listed as activators | alpha7betagal myoblasts, beta-gal FDG fluorescence, 48 h;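 further: potency means the concentration at half of the fitted maximal effect; 100% = response of the positive control SU9516; nearly all actives have a fitted effect of over 60% in size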
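Alpha7betagal+/- myoblasts (passage 13) were plated 16-24 hr, then exposed to compounds (1:260 dilution of DMSO stock) for 48 hours at 37C. After MPER lysis, β-galactosidase reporter activity was read as FDG fluorescence (ex 480/em 540) after 30 minutes.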
D3 antag: qHTS of D3 Dopamine Receptor Antagonist: qHTS; D(3) dopamine receptor (Homo sapiens), P35462; AID 652054, 2013; 360,000 tested, 2.5% active; max response, negative = inhibition, %; D3R cells, DiscoveRx beta-arrestin luminescence, antagonist mode; hits give low values; in the data active means max response below about -50%; inconclusive means no clear call, values can overlap the other calls; further: on the % scale 0 is the no-effect control and ±100 the full control effect
Target sequence (P35462 whole entry, looked up): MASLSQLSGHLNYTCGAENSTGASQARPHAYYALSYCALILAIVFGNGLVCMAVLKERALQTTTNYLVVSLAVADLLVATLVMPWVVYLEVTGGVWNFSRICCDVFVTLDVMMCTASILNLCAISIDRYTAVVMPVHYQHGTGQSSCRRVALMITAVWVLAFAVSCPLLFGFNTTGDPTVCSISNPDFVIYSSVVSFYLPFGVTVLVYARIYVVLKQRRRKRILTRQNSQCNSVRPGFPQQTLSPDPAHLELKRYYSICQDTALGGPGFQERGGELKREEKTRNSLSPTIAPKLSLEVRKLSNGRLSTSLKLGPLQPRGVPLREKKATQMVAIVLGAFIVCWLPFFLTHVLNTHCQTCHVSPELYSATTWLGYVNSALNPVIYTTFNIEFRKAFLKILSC
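Cells expressing the human receptor were seeded at 1500 cells/well, incubated overnight at 37 degrees C in 5% CO2, then exposed to library compounds with dopamine controls for 90 minutes at 37 degrees C before luminescent detection.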
IL-1B inflam inh: qHTS for Inhibitors of Inflammasome Signaling: IL-1-beta AlphaLISA Primary Screen; THP-1 LPS/ATP IL-1B secretion, AlphaLISA, 16 h; hits give low values; activity change, % at 57.5 µM; 360,000 tested, 4.7% active; in the data active means activity change below about -50%; inconclusive means mostly about -30% to -49%; further: on the % scale 0 is the no-effect control and ±100 the full control effect
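Secreted IL-1B measured by AlphaLISA bead assay after 16 h compound exposure of THP-1 cells; compounds (final up to 57.5 uM) added 1 h before LPS (250 ng/mL) and ATP (1.25 mM) stimulation; lower signal means less secretion.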
D3 ag: qHTS of D3 Dopamine Receptor Agonist: qHTS | D3R DiscoveRx beta-arrestin cells, luminescence, 90 min | max activation, % | 410,000 tested, 0.58% active; in the data active means max activation above about 30%; further: 0% is about no effect
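Agonist mode: compounds and dopamine controls were applied to plated cells for 90 min at 37 degrees C after an overnight attachment at 1500 cells/well. Luminescent read-out followed 30 - 60 minutes at room temperature with DiscoveRx detection reagent.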
* marks the source's active call; other numbers are inactive results; i = inactive; ? = inconclusive; . = no result shown. Unless noted, the call rests on the fitted dose curve; in most records, active means well fitted curve in the direction sought with a large enough effect; inconclusive means small, poorly fitted or top-dose-only effect, or another doubt; inactive means no such curve, though single readings can be large; an effect the other way counts as inactive or inconclusive.

SMILES | ATXN viability | ATXN2 expr inh | Integrin act MD | D3 antag | IL-1B inflam inh | D3 ag
Cc1oc(-c2ccccc2)nc1CSc1nc2c(c(=O)[nH]1)CCC2 | i | -1% | 0% | 152 | 9 | 27
CC(=O)Oc1ccccc1C(=O)Nc1ccccc1 | i | 15% | . | . | . | .
CN(/N=C\c1ccc(O)c(O)c1)c1nc(-c2ccccc2)cc(-c2ccccc2)n1 | i | -24% | -45% | 27 | -61* | 2
O=C(NCc1cc(C(F)(F)F)cc(C(F)(F)F)c1)C1CC(c2c(Cl)cccc2Cl)=NO1 (centres undefined) | i | -6% | -1% | 0 | -50* | 13
O=[N+]([O-])c1cc(Cl)cc(/C=N/n2cnnc2)c1O | ? | -4% | ? | -57* | -1 | -12
O=C1Nc2c(Br)cccc2C1=O | i | -8% | -16% | -94* | 73 | -40
COc1cc(/C=N/NC(=O)c2sc(N)c(C#N)c2C)cc(Br)c1O | i | 0% | -6% | 13 | -77* | 1
COc1ccc(C(=O)/C=C2/C(=O)Nc3ccccc32)c(OC)c1 | i | -13% | -26% | -27 | -101* | -23
NC(=O)c1cc(S(=O)(=O)NCc2ccccc2)cs1 | . | . | 4% | 0 | 21 | 4
O=C(N/N=C/c1ccc(O)cc1O)c1ccc(NC(=O)C2CCCCC2)cc1 | ? | 5.6µM* | -38% | 5 | 267 | -1
CC(=O)Nc1cccc(Oc2ncnc3scc(-c4ccc(C)cc4)c23)c1 | 32µM* | ? | 5% | 68 | -2 | 13
CCN(CC)c1ncnc2c1ncn2[C@H]1CN(Cc2cccnc2)C[C@@H](CO)O1 | i | 1% | . | 10 | -57* | 3
CN(C)CCNc1nc(-c2ccco2)c2c(c1C#N)CC(C)(C)OC2 | i | -32% | -10% | 37 | 7 | -3
CCCn1nnc(NC(=O)/C=C/c2ccccc2)n1 | i | 5% | 1% | 8 | -2 | 7
CCOCCCNCc1cccc(OC)c1 | i | -6% | -12% | 10 | -5 | -6
C[C@@H]1CN([C@@H](C)CO)C(=O)c2cc(Br)cnc2O[C@@H]1CN(C)Cc1ccc(Oc2ccccc2)cc1 | 25µM* | -38% | 9% | -10 | -52* | -7
COc1ccc(-c2c(-c3ccccc3)c(C(=O)C(=O)NCCCN(C)C)n3ccc4cc(OC)c(OC)cc4c23)cc1OC | i | -14% | -26% | ? | -28 | -11
CCCCc1nc2ccccc2c(NC(=O)CNC(C)(C)C)c1CCC | ? | -28% | -38% | -21 | 30 | 1
Cc1ccc2c(c1)C1(C)C(C(C)(C)N2C=O)C1(Cl)Cl (centres undefined) | i | . | 14% | -8 | -6 | 1
CN(C)C(CNC(=O)c1ccc(NC(=O)CC#N)cc1)c1ccccc1 (centres undefined) | i | 16% | ? | -19 | -1 | 4
FC(F)(F)Sc1ccc(NC(=S)NCc2ccccc2)cc1 | ? | . | -65% | 7 | -88* | -11
Cc1ccccc1CN1CCN(C(=O)c2cc(-c3ccncc3)nc3ccccc23)CC1 | ? | -21% | -20% | 5 | 0 | 29
CCOc1ccc(OCCOc2cccc(C(F)(F)F)c2)cc1 | i | -6% | 19% | -4 | -17 | -5
O=C(COC(=O)/C=C/c1ccc(C(F)(F)F)cc1)NC1CC1 | i | -23% | 7% | -64* | 1 | -1
CCS(=O)(=O)N1CCN(c2ccc([N+](=O)[O-])c(NCC3CCCO3)c2)CC1 (centres undefined) | i | -9% | 10µM* | -18 | 9 | -12
